Measured values reported in PubChem BioAssay (NCI).
Compounds without any hit were thinned out: in the full panel of roughly 83,000, 20% have a hit.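 Compound tested at a single concentration for 48 hours in 96-well plates; a percent growth value below 10 was scored as active.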 Active and inactive are the calls of the source.

Experiments:
Experiment in all cases: NCI-60 one-dose screen, 48 h (100 = growth as untreated, 0 = no growth, -100 = all killed)
Details in all cases: 10 µM unless noted
SR leukemia = system: SR leukemia
RPMI-8226 leukemia = system: RPMI-8226 leukemia
OVCAR-8 ovarian = system: OVCAR-8 ovarian
OVCAR-5 ovarian = system: OVCAR-5 ovarian
OVCAR-4 ovarian = system: OVCAR-4 ovarian
SK-OV-3 ovarian = system: SK-OV-3 ovarian
IGROV1 ovarian = system: IGROV1 ovarian
OVCAR-3 ovarian = system: OVCAR-3 ovarian
HS 578T breast = system: HS 578T breast
NCI/ADR-RES ovarian = system: NCI/ADR-RES ovarian
T-47D breast = system: T-47D breast
BT-549 breast = system: BT-549 breast
MDA-MB-435 melanoma = system: MDA-MB-435 melanoma
SW-620 colon = system: SW-620 colon
MCF7 breast = system: MCF7 breast
HCT-116 colon = system: HCT-116 colon
HCC-2998 colon = system: HCC-2998 colon
KM12 colon = system: KM12 colon

Measured: growth

O=C(O)CCCn1c(SCc2c(Cl)cccc2Cl)nc2ccsc2c1=O
inactive: RPMI-8226 leukemia 19.2% | OVCAR-8 ovarian 28.8% | OVCAR-5 ovarian 50.7% | OVCAR-4 ovarian 70.7% | SK-OV-3 ovarian 34.3% | IGROV1 ovarian 44.9% | HS 578T breast 11.9% | T-47D breast 35.5% | BT-549 breast 34.2% | SW-620 colon 15.1% | MCF7 breast 20.6% | HCT-116 colon 18.8% | HCC-2998 colon 29.6% | KM12 colon 18.3%
active: SR leukemia 9.9% | OVCAR-3 ovarian -20.4% | NCI/ADR-RES ovarian 4.6% | MDA-MB-435 melanoma -58.4%

C=C1C(=O)O[C@H]2[C@H]1CC/C(COC(=O)NCc1ccc(Cn3c(=O)sn(-c4ccc(OC)cc4)c3=O)cc1)=C\CC[C@@]1(C)O[C@@H]21
active: RPMI-8226 leukemia -3.82% | OVCAR-3 ovarian -27.1% | SW-620 colon -59.8% | HCT-116 colon 5.31%
inactive: SR leukemia 27.3% | OVCAR-8 ovarian 75.8% | OVCAR-5 ovarian 83.6% | OVCAR-4 ovarian 35.7% | SK-OV-3 ovarian 105% | IGROV1 ovarian 46.7% | HS 578T breast 90.7% | NCI/ADR-RES ovarian 95.8% | T-47D breast 18.5% | BT-549 breast 73.1% | MDA-MB-435 melanoma 67.1% | MCF7 breast 20.3% | HCC-2998 colon 97.5% | KM12 colon 95.3%

CCCCCCCCn1ccc2cc(NC(=O)Cn3cc(CN4CCC(C)CC4)nn3)ccc21
inactive: OVCAR-8 ovarian 32.8% | OVCAR-5 ovarian 76.7% | OVCAR-4 ovarian 63% | SK-OV-3 ovarian 79.1% | IGROV1 ovarian 39.6% | OVCAR-3 ovarian 14.7% | HS 578T breast 59.2% | NCI/ADR-RES ovarian 63.1% | BT-549 breast 78.1%
active: SR leukemia -0.808% | RPMI-8226 leukemia -40.9% | T-47D breast 6.9% | MDA-MB-435 melanoma -75.6% | SW-620 colon -72.1% | MCF7 breast 4.43% | HCT-116 colon -18.6% | HCC-2998 colon -78.8% | KM12 colon 4.72%

N=C(N)c1ccc(-c2ccc(-c3ccc(Cl)cc3)o2)o1
active: SR leukemia -28.8% | RPMI-8226 leukemia -6.54% | OVCAR-8 ovarian -55.4% | OVCAR-5 ovarian 3.3% | OVCAR-3 ovarian -86.1% | NCI/ADR-RES ovarian -50.6% | MDA-MB-435 melanoma -89.1% | SW-620 colon -69.7% | MCF7 breast -70.9% | HCT-116 colon -76.1% | HCC-2998 colon -81.1% | KM12 colon -84.9%
inactive: OVCAR-4 ovarian 46.2% | SK-OV-3 ovarian 81.2% | IGROV1 ovarian 37.7% | HS 578T breast 78.6% | T-47D breast 26.5% | BT-549 breast 93.1%

O=C1/C(=C/c2cccc([N+](=O)[O-])c2)COc2ccc(O)cc21
inactive: OVCAR-8 ovarian 31.2% | OVCAR-5 ovarian 54.8% | OVCAR-4 ovarian 74.4% | SK-OV-3 ovarian 111% | IGROV1 ovarian 33.8% | OVCAR-3 ovarian 34.4% | HS 578T breast 33.7% | NCI/ADR-RES ovarian 42% | T-47D breast 46.2% | BT-549 breast 63.3% | MDA-MB-435 melanoma 12.4% | HCC-2998 colon 58.7% | KM12 colon 15.5%
active: SR leukemia 8.9% | RPMI-8226 leukemia -22.9% | SW-620 colon -47.3% | MCF7 breast -26.2% | HCT-116 colon -44.6%

O=C(c1ccc(F)c(Cl)c1)N1c2ccccc2Sc2ccccc21
active: MDA-MB-435 melanoma 8.14%
inactive: SR leukemia 34% | RPMI-8226 leukemia 52.6% | OVCAR-8 ovarian 89.9% | OVCAR-5 ovarian 87.3% | OVCAR-4 ovarian 80.1% | SK-OV-3 ovarian 89.2% | IGROV1 ovarian 71.2% | OVCAR-3 ovarian 63.2% | HS 578T breast 79.3% | NCI/ADR-RES ovarian 39.8% | T-47D breast 61% | BT-549 breast 57.6% | SW-620 colon 33.9% | MCF7 breast 51.2% | HCT-116 colon 31.4% | HCC-2998 colon 62.3% | KM12 colon 39.6%

C#CCOc1cccc(-c2ncc3cc(NC(=O)CCl)ccc3n2)c1
active: SR leukemia -28.2% | RPMI-8226 leukemia -24.9% | OVCAR-8 ovarian 6.25% | OVCAR-5 ovarian -58.8% | OVCAR-4 ovarian -28.2% | IGROV1 ovarian -52.7% | OVCAR-3 ovarian -51.2% | NCI/ADR-RES ovarian 7.12% | T-47D breast -26.7% | BT-549 breast -49.3% | MDA-MB-435 melanoma 2.74% | SW-620 colon -58.3% | MCF7 breast -21.6% | HCT-116 colon -26.9% | HCC-2998 colon -7.49%
inactive: SK-OV-3 ovarian 76.8% | HS 578T breast 31.7% | KM12 colon 14.2%

CNC(=O)c1cc(Oc2ccc3nc(NC(=O)Nc4ccc(Cl)c(Cl)c4)sc3c2)ccn1
inactive: SR leukemia 15.4% | RPMI-8226 leukemia 63% | OVCAR-5 ovarian 85.6% | SK-OV-3 ovarian 73.5% | IGROV1 ovarian 54.6% | OVCAR-3 ovarian 24.7% | T-47D breast 21.3% | BT-549 breast 32.1% | MDA-MB-435 melanoma 22.6% | SW-620 colon 50.4% | MCF7 breast 32.2% | HCC-2998 colon 63.4% | KM12 colon 56.8%
active: OVCAR-8 ovarian -34.6% | OVCAR-4 ovarian -39.9% | HS 578T breast -2.92% | NCI/ADR-RES ovarian -17.7% | HCT-116 colon -13.3%
